Test [1] is described as follows: qHTS assay to identify small molecule antagonists of the constitutive androstane receptor (CAR) signaling pathway - cell viability counter screen (AID 1224837). Further: nearly all actives have a fitted effect of over 45% in size. Further: potency means the concentration at half of the fitted maximal effect. In outline: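 HepG2 cells stably carrying hCAR and CYP2B6-2.2kb reporter, stimulated with 50 nM CITCO and compounds at 15 concentrations for 23 h at 37 C. Viability measured by CellTiter-Fluor fluorescence.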
(In qHTS, concentration-response curves come from the screen itself.)

Test [2] has as its target Nuclear receptor subfamily 1 group I member 3 (Homo sapiens) (UniProt Q14994). The experiment in a line: qHTS assay to identify small molecule antagonists of the constitutive androstane receptor (CAR) signaling pathway (AID 1224838). Further: nearly all actives have a fitted effect of over 40% in size. Further: potency means the concentration at half of the fitted maximal effect. In outline: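 HepG2 cells stably carrying hCAR and a CYP2B6-2.2kb luciferase reporter, seeded 4 hrs before compound (15 concentrations). Stimulated with 50 nM CITCO for 24 hr at 37 C. ONE-Glo luminescence read after 30 min at room temperature.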

For test [3] the target is unchanged. The experiment in a line: qHTS assay to identify small molecule agonists of the constitutive androstane receptor (CAR) signaling pathway (AID 1224839). Further: nearly all actives have a fitted effect of over 15% in size. Further: potency means the concentration at half of the fitted maximal effect. On activation: on the % scale 0 is the no-effect control and ±100 the full control effect. In outline:
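HepG2 cells stably co-transfected with hCAR and a CYP2B6-2.2kb luciferase reporter; compounds at 15 concentrations with 0.75 uM PK11195 present. After 24 hr at 37 C, luciferase read by ONE-Glo luminescence.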

The nature of test [4]: qHTS assay to identify small molecule antagonists of the estrogen related receptor signaling pathway with the pleiotropic PPARgamma coactivator (PGC) from Tox21 10K library - cell viability counter screen (AID 1224840; active means well fitted cell-killing curve with a large enough effect in the repeat runs, not every such curve was filed as active; further: nearly all actives have a fitted effect of over 40% in size; further: potency means the concentration at half of the fitted maximal effect). The method, boiled down:
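PGC/ERR cells (2,000/well) plated 6 h, then compound-treated for 17.5 h at 37 C. Viability measured by CellTiter-Fluor fluorescence after 30 min at 37 C, multiplexed with the pathway assay.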

The target of test [5] is Thyrotropin receptor (Homo sapiens) (UniProt P16473). The experiment in a line: qHTS assay to identify small molecule agonists of the thyroid stimulating hormone receptor (TSHR) signaling pathway (AID 1224843; calls by dose curve; further: nearly all actives have a fitted effect of over 45% in size; further: potency means the concentration at half of the fitted maximal effect; on activation: on the % scale 0 is the no-effect control and ±100 the full control effect). The method, boiled down:
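Steps: seed 800 TSHR-HEK293 cells per well; add test compound and hold 30 min at ambient temperature; dispense cAMP-d2 then anti-cAMP cryptate; incubate 1 h at ambient; measure fluorescence intensity.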

Test [6] can be described thus: qHTS assay to identify small molecule agonists of the hypoxia (HIF-1) signaling pathway - cell viability counter screen (AID 1224844; calls by dose curve; further: nearly all actives have a fitted effect of over 50% in size; further: potency means the concentration at half of the fitted maximal effect). In outline:
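HRE-bla ME-180 cells, 2,000/well in 0.5% dialyzed FBS medium, treated 17 h at 37C with compounds. Viability read in the same wells as the bla reporter, by CellTiter-Glo luminescence after 30 min at room temperature.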

The nature of test [7]: qHTS assay to identify small molecule agonists of H2AX - cell viability counter screen (AID 1224847; calls by dose curve; further: nearly all actives have a fitted effect of over 30% in size; further: potency means the concentration at half of the fitted maximal effect). The method, boiled down:
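CHO-K1 cells plated overnight at 37C, then exposed 3 h at 37C to compounds at 15 concentrations (0.76% DMSO final). Viability by CellTiter-Glo luminescence after 30 min at room temperature.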

Test [8] in a line: qHTS RealTime-Glo MT Cell Viability Assay in HepG2 cells - 24 hour (AID 1224867). Further: nearly all actives have a fitted effect of over 50% in size. Further: potency means the concentration at half of the fitted maximal effect. The method, boiled down: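 Tox21 10K library screened in qHTS format on HepG2 cells carrying RealTime-Glo reagents. Compounds were added after a 5 h preincubation, and the luminescent signal from continuous culture was measured repeatedly during 40 h treatment.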
A short description of test [9]: qHTS RealTime-Glo MT Cell Viability Assay in HEK293 cells - 32 hour (AID 1224868). Further: nearly all actives have a fitted effect of over 50% in size. Further: potency means the concentration at half of the fitted maximal effect. In outline:
(§1)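 Luminescence generated by NanoLuc from substrate produced by living HEK293 cells served as the viability signal. Each value reflects the reading at its stated time point during continuous 40 h compound exposure at 37 C.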

Test [10] is described as follows: A CellTox Green Cytotoxicity Assay to monitor cytotoxicity in HEK293 cells - 0 hour (AID 1224869). Further: on the % scale 0 is the no-effect control and ±100 the full control effect; nearly all actives have a fitted effect of over 50% in size. The method, boiled down: (§2)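 HEK293 cells, 600/well, were preincubated 5 hours and then exposed to compounds at 37 C for up to 40 hours. A cell-impermeant cyanine dye staining dead-cell DNA was read by fluorescence at 0, 8, 16, 24, 32 and 40 h time points.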
Test [11] can be described thus: qHTS RealTime-Glo MT Cell Viability Assay in HepG2 cells - 40 hour (AID 1224870). Further: nearly all actives have a fitted effect of over 50% in size. Further: potency means the concentration at half of the fitted maximal effect. In outline: (§3)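 HepG2 cells (600/well) mixed with RealTime-Glo MT reagent, settled 5 h at 37 C/5% CO2 before compound addition. Nonlytic NanoLuc luminescence from viable-cell prosubstrate reduction read repeatedly during 40 h treatment at 37 C.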
A short description of test [12]: A CellTox Green Cytotoxicity Assay to monitor cytotoxicity in HEK293 cells - 40 hour (AID 1224871). Further: nearly all actives have a fitted effect of over 45% in size. Further: potency means the concentration at half of the fitted maximal effect. In outline: as §2
Test [13] can be described thus: qHTS RealTime-Glo MT Cell Viability Assay in HEK293 cells - 16 hour (AID 1224872). Further: nearly all actives have a fitted effect of over 50% in size. Further: potency means the concentration at half of the fitted maximal effect. The method, boiled down: as §1
Test [14] can be described thus: qHTS RealTime-Glo MT Cell Viability Assay in HepG2 cells - 8 hour (AID 1224873). Further: on the % scale 0 is the no-effect control and ±100 the full control effect; nearly all actives have a fitted effect of over 55% in size. The method, boiled down:
as §3

Test [15] can be described thus: qHTS assay to identify small molecule agonists of H2AX (AID 1224845; active means well fitted activation curve with a large enough effect in the signal ratio in the repeat runs, not every such curve was filed as active; the % refers to the signal ratio; further: potency means the concentration at half of the fitted maximal effect). The method, boiled down:
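Wild-type CHO-K1 cells, plated overnight, exposed 3hr at 37C to 15 concentrations (0.76% DMSO final). Lysed, then HTRF anti-pH2AX (S139) cryptate and anti-H2AX-d2 antibodies, 24 hr room temperature; 665/620 nm emission read.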

A short description of test [16]: qHTS assay to identify small molecule agonists of the hypoxia (HIF-1) signaling pathway (AID 1224846; active means well fitted activation curve with a large enough effect in the signal ratio in the repeat runs, not every such curve was filed as active; the % refers to the signal ratio; further: on the % scale 0 is the no-effect control and ±100 the full control effect). The method, boiled down:
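HRE-bla ME-180 beta-lactamase reporter cells in medium with 0.5% dialyzed FBS, pre-incubated 5 h then exposed to compounds 17 h at 37C, 5% CO2; reporter induction read with CCF4-AM FRET substrate.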

Test [17] in a line: qHTS assay to identify small molecule antagonists of the estrogen related receptor (ERR) signaling pathway from Tox21 library (AID 1224848). The method, boiled down:
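Luminescent reporter read-out (ONE-Glo) from NTP's ERR cell line after 18 h treatment at 37 C with DMSO-dissolved Tox21 compounds; cells pre-plated 6 h beforehand at 2,000 per well.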

The nature of test [18]: qHTS assay to identify small molecule agonists of the estrogen related receptor (ERR) signaling pathway from Tox21 library (AID 1224849; calls by dose curve; further: on the % scale 0 is the no-effect control and ±100 the full control effect; nearly all actives have a fitted effect of over 15% in size). Conditions: ERR reporter cell line, ONE-Glo luciferase, 18 h; at 92.4 µM (top of the series) unless noted. In outline: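 ERR reporter cells (NTP line) pre-incubated 6 hours at 37 C, then exposed to compounds for 18 hours at 37 C. ONE-Glo luciferase luminescence was read after 30 minutes at room temperature.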

Values without a mark were called inactive. Inconclusive results are not listed. Active and inactive are the calls of the source. Unless noted, the call rests on the fitted dose curve; in most records, active means well fitted curve in the direction sought with a large enough effect in the repeat runs; inconclusive means weak or mixed curves; inactive means no such curve, though single readings can be large; an effect the other way counts as inactive or inconclusive.

Chain of Nuclear receptor subfamily 1 group I member 3 (Homo sapiens) (Q14994 whole entry, looked up): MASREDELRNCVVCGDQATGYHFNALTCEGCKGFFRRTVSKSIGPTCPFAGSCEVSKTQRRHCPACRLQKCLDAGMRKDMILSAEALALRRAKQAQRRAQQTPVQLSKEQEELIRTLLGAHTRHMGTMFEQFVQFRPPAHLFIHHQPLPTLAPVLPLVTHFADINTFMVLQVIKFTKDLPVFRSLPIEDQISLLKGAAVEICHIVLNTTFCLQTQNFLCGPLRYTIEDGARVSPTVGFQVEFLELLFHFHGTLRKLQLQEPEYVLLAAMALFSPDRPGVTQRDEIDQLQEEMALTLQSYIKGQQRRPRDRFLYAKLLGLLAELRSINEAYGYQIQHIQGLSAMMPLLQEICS
Chain of Thyrotropin receptor (Homo sapiens) (P16473 whole entry, looked up): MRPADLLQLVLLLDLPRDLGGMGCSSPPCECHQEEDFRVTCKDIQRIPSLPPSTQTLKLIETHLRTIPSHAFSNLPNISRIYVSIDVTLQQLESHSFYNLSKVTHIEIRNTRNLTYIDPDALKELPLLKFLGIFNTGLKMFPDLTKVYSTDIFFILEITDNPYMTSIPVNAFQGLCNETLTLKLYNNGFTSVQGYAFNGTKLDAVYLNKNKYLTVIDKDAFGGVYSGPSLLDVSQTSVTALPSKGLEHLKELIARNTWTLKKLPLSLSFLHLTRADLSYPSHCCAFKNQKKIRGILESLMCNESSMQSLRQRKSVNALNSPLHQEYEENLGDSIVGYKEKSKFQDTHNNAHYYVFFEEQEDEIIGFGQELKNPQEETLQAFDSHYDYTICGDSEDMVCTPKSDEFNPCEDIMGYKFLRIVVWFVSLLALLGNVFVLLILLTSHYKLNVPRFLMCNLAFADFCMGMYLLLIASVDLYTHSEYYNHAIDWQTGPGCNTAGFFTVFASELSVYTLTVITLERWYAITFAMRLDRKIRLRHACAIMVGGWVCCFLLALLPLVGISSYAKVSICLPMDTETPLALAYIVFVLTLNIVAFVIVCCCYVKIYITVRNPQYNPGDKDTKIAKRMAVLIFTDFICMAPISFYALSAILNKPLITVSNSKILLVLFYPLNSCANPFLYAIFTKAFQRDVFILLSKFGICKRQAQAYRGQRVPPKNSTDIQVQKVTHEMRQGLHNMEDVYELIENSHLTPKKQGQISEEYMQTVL

For `Cc1ccc2nc(-c3ccc(N)cc3)sc2c1S(=O)(=O)O`, the Potency result in test [1], in [2], in test [4], in [5], in test [6] and in test [7] was “inactive” throughout. Further, the Potency result in [8], in test [9], in [10], in [11], in test [12] and in test [13] was “inactive” each time. In addition, in test [14], the Potency entry is “inactive”. The Potency in test [3] was 9.54 µM (active).

Take `N#Cc1ccc(C/C(=N/NC(=O)Nc2ccc(OC(F)(F)F)cc2)c2cccc(C(F)(F)F)c2)cc1`: the Potency entry in [1], in test [2], in [3], in test [4], in test [5] and in test [15] was “inactive” throughout. For the same compound, the Potency entry in test [7], in test [9], in test [10] and in test [13] was “inactive” throughout.

In the case of `CC1=C(/C=C/C(C)=C/C=C/C(C)=C\C(=O)O)C(C)(C)CCC1`, the Potency result in test [1], in test [2], in test [4], in test [15], in test [7] and in [8] was “inactive” in each case. The Potency entry in test [10], in test [11], in test [13] and in test [14] was “inactive” each time. The Potency in [3] is 27.4 µM (active); in test [6], 34.8 µM (active).

As for `C=Cc1ccc(O)c(OC)c1`, the Potency entry in test [1], in test [2], in [3], in test [4], in test [5] and in test [6] was “inactive” throughout. In addition, the Potency entry in test [16], in test [8], in [9], in test [10], in test [11] and in [12] was “inactive” throughout. Besides, the Potency entry in test [13] and in test [14] was “inactive” in each case.

Consider `O=S(=O)(c1ccc(OCc2ccccc2)cc1)c1ccccc1O`, for which the Potency result in test [1], in test [2], in test [3], in test [4], in test [5] and in test [6] was “inactive” throughout. In addition, the Potency result in [15], in test [8], in [10], in [11], in [12] and in [14] was “inactive” throughout. The Potency in test [17] was 19.3 µM (active). In addition, the activity change, positive = activation in test [18] was -29%.

Regarding `Cc1ccc(S(=O)(=O)C(I)I)cc1`, the Potency in test [1] was 34.4 µM (active); in test [2] it was 27.3 µM (active); in [4] it was 48.6 µM (active); in [5], 3.06 µM (active); in test [6], 13.8 µM (active); in test [15], 16 µM (active). For the same compound, the Potency in test [7] was 22.5 µM (active); in test [17], 61.1 µM (active); in test [8], 11 µM (active); in [9], 12.3 µM (active); in test [11], 12.3 µM (active); in [12] it was 19.5 µM (active). The Potency in test [13] was 15.5 µM (active). Further, the Potency result in test [3] and in [10] was “inactive” each time. The activity change, positive = activation in [18] is -77.2%.

Consider `CCOC(=O)[C@H](O)[C@@H](O)C(=O)OCC`, for which the Potency result in test [1], in test [2], in [3], in [4], in [6] and in test [15] was “inactive” each time. Besides, the Potency result in [16], in [7], in test [8], in [9], in [10] and in test [11] was “inactive” each time. The Potency entry in test [12] and in test [13] was “inactive” each time.

Take `[Cl][Dy]([Cl])[Cl]`: the Potency entry in test [1], in [2], in test [3], in [4], in [5] and in test [6] was “inactive” throughout. Besides, the Potency entry in test [15], in test [16], in test [7], in [8], in [9] and in test [10] was “inactive” each time. In addition, the Potency result in test [11], in [12], in test [13] and in test [14] was “inactive” each time.
